Source: PubChem BioAssay AID651871 (Sanford-Burnham Center for Chemical Genomics, 2012)

Test system: HL-1
Test: cardiomyocyte survival under oxidative or metabolic stress – cell-based, panel, H9c2 and HL-1, ATP luminescence, set 2, SAR follow-up (AID 651871);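 further: cells exposed to stressor for 2 h before ATP readout; reference of the scale not given here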
Details: H9c2/HL-1 cardiomyocytes, 2-deoxyglucose stress, with 2-deoxyglucose, run 10, at 19.8 µM (top of the series)

## COc1ccc2c(c1OC)C(=O)N1c3ccccc3C(=O)N(Cc3cccc(Cl)c3Cl)C21 (stereo unspecified)
  activity (protection/inhibition): 33.5%
